{"source": "ChEMBL document CHEMBL4888484", "about": "“Replenishing the malaria drug discovery pipeline: Screening and hit evaluation of the MMV Hit Generation Library 1 (HGL1) against asexual blood stage Plasmodium falciparum ,using a nano luciferase reporter read-out” (2022)", "note": "Among all 4,800 compounds or so, about 410 (8.5%) showed an effect of 50% or more. Shown is part of a subset that was picked to be rich in strong results.", "data": [{"test_system": "Plasmodium falciparum", "assay": "Confirmatory screen in NF54 pLDH assay, in single point, at 2uM, 72h", "format": "functional, Erythrocyte", "conditions": "timepoint 72 hour", "units": {"% Inhibition": "%"}, "values": [{"smiles": "Cc1cccc(C(=O)Nc2ccc(N3CCCCCC3)cc2C(=O)O)c1", "% Inhibition": -10}, {"smiles": "COc1cccc(NC(=O)N2CCN(c3nc4ccccc4n(Cc4ccccc4)c3=O)CC2)c1", "% Inhibition": 0}, {"smiles": "COc1ccc(NC(=O)N2C[C@@H]3C[C@H](NS(=O)(=O)c4ccccc4)[C@H]2C3)c(C)c1", "% Inhibition": 3}, {"smiles": "N#Cc1cc(N2CCc3ccccc3C2)nc2ccccc12", "% Inhibition": 8}, {"smiles": "COc1cccc(CNCc2ccc3c(c2)OCO3)c1OCc1ccc(Cl)cc1Cl", "% Inhibition": 10}, {"smiles": "Cc1noc(C)c1CN1C[C@@H]2Oc3cc(F)ccc3C(=O)N(C)[C@@H]2C1", "% Inhibition": 97}, {"smiles": "COc1ccc2ccccc2c1C(=O)Nc1ccc(N2CCN(C)CC2)c(Cl)c1", "% Inhibition": 4}, {"smiles": "CC(C)N(CCS(C)(=O)=O)C(=O)NCc1ccco1", "% Inhibition": 10}, {"smiles": "Cc1nn(Cc2cccc(F)c2)c(C)c1NC(=O)c1cccc(COc2ccc(Br)cc2)c1", "% Inhibition": 16}, {"smiles": "Cc1cccc(NC(=O)CCC(=O)OCC(F)(F)F)c1C", "% Inhibition": -1}, {"smiles": "O=C1c2ccccc2[C@@H](Nc2ccc3c(c2)OCCO3)N1c1ccccn1", "% Inhibition": -8}, {"smiles": "Cc1cc(C)n(S(=O)(=O)c2ccc3c(c2)OCCO3)n1", "% Inhibition": 7}, {"smiles": "Cc1c(C)n(CC(O)CNC(C)c2ccccc2)c2c(Cl)cccc12", "note": "(stereo not given)", "% Inhibition": 73}, {"smiles": "Cc1nc2cc3c(cc2n1CC(=O)Nc1ccc(Cl)cc1)OCCCO3", "% Inhibition": 15}, {"smiles": "CC(=O)Nc1cccc(NC(=O)[C@H]2CC[C@H](Cn3c(O)nc4ccccc4c3=O)CC2)c1", "% Inhibition": 5}, {"smiles": "COc1ccc(C(=O)Nc2ccc3c(c2)C(=O)Nc2cccnc2O3)cc1OC", "% Inhibition": 26}, {"smiles": "Cc1cc(N2CCn3c(nc4ccccc43)C2)ccc1NC(=O)C1CCCCC1", "% Inhibition": 14}, {"smiles": "O=C(O)C[C@H](NC(=O)c1cscn1)c1ccc(Cl)s1", "% Inhibition": -23}, {"smiles": "COc1ccc(NC(=O)CCC(=O)N2CCc3ccccc3C2)cc1", "% Inhibition": 6}, {"smiles": "COc1cccc(NC(=O)N2C[C@@H]3C[C@H](NS(C)(=O)=O)[C@H]2C3)c1", "% Inhibition": 8}, {"smiles": "COc1nc(N2[C@@H]3CC[C@H]2C[C@@H](OC)C3)ncc1F", "% Inhibition": 52}, {"smiles": "CCNC(=O)c1nc(-c2ccncc2)cs1", "% Inhibition": -16}, {"smiles": "CC1CC(Nc2ncnc3cc(Br)ccc23)CCN1C", "note": "(stereo not given)", "% Inhibition": 95}, {"smiles": "NS(=O)(=O)N1CCN(Cc2ccn(C3CCCC3)n2)CC1", "% Inhibition": 9}, {"smiles": "Cn1cc(C(=O)c2nc(-c3ccccc3Cl)no2)cn1", "% Inhibition": -5}, {"smiles": "C[C@@H](CNc1nc(-c2ccccc2)nc2nc(-c3ccc(Cl)cc3)oc12)N1CCCCC1", "% Inhibition": 76}, {"smiles": "OC[C@H]1CCc2nnc(C(F)F)n2C1", "% Inhibition": 11}, {"smiles": "Cc1nc(N2CCC(c3nc(-c4ccccc4)no3)CC2)c2c(C)noc2n1", "% Inhibition": 9}, {"smiles": "N#Cc1c(NC(=O)Nc2cn3ccccc3c2C#N)cn2ccccc12", "% Inhibition": 35}, {"smiles": "CC(=O)N[C@H]1CCc2nc(N)sc2C1", "% Inhibition": 13}, {"smiles": "O=c1[nH]nc2c(N3CC[C@H](NCc4ccc(F)cc4)C3)nccn12", "% Inhibition": 11}, {"smiles": "Cc1nn(C)c(NC(=O)Nc2cccc(Cl)c2)c1C1=CCCCC1", "% Inhibition": -9}, {"smiles": "CCc1ccc(NC(=O)Cc2c(C)nc3nc(-c4ccccc4C)nn3c2C)cc1", "% Inhibition": 3}, {"smiles": "CC12CN(S(=O)(=O)c3ccc4c(c3)OCCO4)C3(C(=O)OCc4ccccc4)CC1CCC23C", "note": "(stereo not given)", "% Inhibition": 64}, {"smiles": "CC[C@H]1CN2C=NC(N3CCN(C(=O)Cc4ccccc4)CC3)=CC2=N1", "% Inhibition": 25}, {"smiles": "O=c1[nH]c(=O)n(S(=O)(=O)c2ccccc2)cc1F", "% Inhibition": 87}, {"smiles": "Cc1ccc(S(=O)(=O)CC(=O)NC(C)(C)C)cc1", "% Inhibition": 5}, {"smiles": "O=S(=O)(c1ccc(Cl)cc1)N1CCC(c2cc(-c3cccc(C(F)(F)F)c3)[nH]n2)CC1", "% Inhibition": 0}, {"smiles": "Oc1cccc(CN[C@H]2CCCc3occc32)c1Cl", "% Inhibition": 83}, {"smiles": "O=C(Nc1ccc(F)cc1)c1c(-c2ccc(Cl)cc2)nc2n1CCS2(=O)=O", "% Inhibition": -4}, {"smiles": "O=S(=O)(c1ccc(Cl)cc1)n1ccc(C2CC2)n1", "% Inhibition": 4}, {"smiles": "Cc1ccc(C(=O)C[n+]2cc(-c3ccc(Br)cc3)n(C)c2N)cc1", "% Inhibition": -16}, {"smiles": "Cc1ccc(C)c(NC(=O)CC(=O)O)c1", "% Inhibition": -8}, {"smiles": "CC1(C)OCc2cc(CNc3ccc4oc(=O)[nH]c4c3)ccc2O1", "% Inhibition": 100}, {"smiles": "COC(C)(C)c1nc(Cn2cnc3ccccc32)no1", "% Inhibition": 6}, {"smiles": "Cc1cccc(C(=O)Nc2c(C#N)c(-c3ccccc3)c(-c3ccccc3)n2Cc2ccccc2)c1", "% Inhibition": 13}, {"smiles": "CCC1CC(CC(=O)NS(=O)(=O)c2ccnn2C)CCO1", "note": "(stereo not given)", "% Inhibition": 0}, {"smiles": "N[C@H]1C[C@H](c2cc(NCCCc3cccnc3)nc(C3CC3)n2)C1", "% Inhibition": 77}, {"smiles": "CN(C)CC(O)COc1ccc(S(=O)(=O)c2ccc(OCC(O)CN(C)C)c(Cl)c2)cc1Cl", "note": "(stereo not given)", "% Inhibition": 61}, {"smiles": "O=C(CCc1ccc(Cl)c(C(F)(F)F)c1)N1CC[C@H](N2CCc3ccccc3C2)C1", "% Inhibition": 45}, {"smiles": "Cc1c(C)n(C[C@@H](O)CNC2CCCC2)c2c(Cl)cccc12", "% Inhibition": -18}, {"smiles": "CCn1nccc1C(=O)N1CC[C@H](CC(=O)NCc2ccncc2)C1", "% Inhibition": 6}, {"smiles": "COc1ccc([C@@H]2c3[nH]c4ccc(OC)cc4c3CCN2C(=O)NCc2ccc(F)cc2)cc1", "% Inhibition": 4}, {"smiles": "CCOC(=O)CCn1cc(F)c(=O)[nH]c1=O", "% Inhibition": 66}, {"smiles": "CC(C)c1nnc(Cn2nnc(-c3ccncn3)n2)s1", "% Inhibition": -12}, {"smiles": "CCc1ccc(C(=O)N2CC[C@H](CC(=O)NCc3ccccc3)C2)cc1", "% Inhibition": 10}, {"smiles": "CC[C@H](C)NC(=O)c1cn(-c2cccc(C)n2)cn1", "% Inhibition": 13}, {"smiles": "COc1ccc(-n2nc(C)c3c2NC(=O)C[C@@H]3c2ccccc2OCC(C)C)nn1", "% Inhibition": -1}, {"smiles": "CCCCN(CC)c1ncc(C(=O)Nc2ccc(OCC)cc2)c(N)n1", "% Inhibition": 15}, {"smiles": "O=C(Nc1ccccc1-n1ccnc1)c1cnccn1", "% Inhibition": -7}, {"smiles": "Cn1ccc(NC(=O)c2cccc3ccccc23)n1", "% Inhibition": 4}, {"smiles": "N#Cc1cc(S(=O)(=O)NCCN(C2CC2)S(=O)(=O)c2ccc(Cl)c(C#N)c2)ccc1Cl", "% Inhibition": 86}, {"smiles": "Cc1nc(C(=O)Nc2[nH]c(=O)ncc2F)c(-c2ccccc2)o1", "% Inhibition": 70}, {"smiles": "Clc1ccc(COc2ccc(CNC3CCCCC3)cc2Br)cc1", "% Inhibition": -12}, {"smiles": "CN(C(=O)C1CC=CC1)c1ccc(NC(=O)C2CC=CC2)cc1Cl", "% Inhibition": -13}, {"smiles": "Oc1ccc2cc(CN3CCC[C@H](CN4CCCC4)C3)ccc2c1", "% Inhibition": 97}, {"smiles": "Cc1ccc(C(=O)N2CCCC23CCC3)nn1", "% Inhibition": -9}, {"smiles": "O=C1CCC(C(=O)N2CCC[C@H]2c2ccncc2)=NN1c1ccccc1", "% Inhibition": -11}, {"smiles": "O=C(O)C1c2ccccc2C(=O)N(C2CCCCC2)C1c1ccc(Cl)cc1", "note": "(stereo not given)", "% Inhibition": -3}, {"smiles": "CCN1c2cc(C(=O)N3CCCCC3)ccc2C(=O)N2CCCCC[C@H]21", "% Inhibition": 6}, {"smiles": "Cc1c(C)n(C[C@H](O)Cn2c(C(F)(F)F)nc3ccccc32)c2c(Cl)cccc12", "% Inhibition": -15}, {"smiles": "CCc1c(-c2nc(CCN(C)C(=O)c3ccoc3)no2)[nH]c2ccc(C)cc12", "% Inhibition": -19}, {"smiles": "c1ncc(N2CCN3CCC[C@H]3C2)nc1OCC1CCCC1", "% Inhibition": -16}, {"smiles": "CC1CCN(C[C@H](O)C(F)(F)F)CC1", "% Inhibition": 5}, {"smiles": "O=C(O)c1ccc(N(C(=O)c2ccc3c(c2)OCO3)C(=O)c2ccc3c(c2)OCO3)cc1O", "% Inhibition": 15}, {"smiles": "COc1ccc(S(=O)(=O)N(c2onc(C)c2Cl)S(=O)(=O)c2ccc(OC)c(OC)c2)cc1OC", "% Inhibition": 4}, {"smiles": "Cc1nn(C)cc1C(=O)N1CCN(c2nncc3ccccc23)CC1", "% Inhibition": -10}, {"smiles": "O=C(NCC(F)(F)F)Nc1ccc(CO)cc1", "% Inhibition": 3}, {"smiles": "c1cc2c(cc1[C@H]1NCCCCCCO1)OCO2", "% Inhibition": -5}, {"smiles": "O=C(Nc1cccc(Cl)c1)Nc1cccc(-c2cnc3n2CCC3)c1", "% Inhibition": 75}, {"smiles": "CN1CCN([C@H]2CCN(c3ccnc4ccc(Cl)cc34)C[C@H]2CCCO)CC1", "% Inhibition": 60}, {"smiles": "O=C(NCCc1cccnc1)OCC(F)(F)F", "% Inhibition": -19}, {"smiles": "Fc1ccc(COc2ccc3ccccc3c2CNc2ccc(Br)cc2)cc1", "% Inhibition": 10}, {"smiles": "Cc1nc(N)nc(C)c1C(=O)Nc1ccc(Nc2ncccn2)cc1", "% Inhibition": 36}, {"smiles": "Cc1nnc(Cn2nnc(C(=O)NCC3(CC(C)C)CCC3)c2C)o1", "% Inhibition": -24}, {"smiles": "COc1ccc(CC(=N)Nc2cc3cc(OC)c(OC)cc3c(Cc3ccc(OC)c(OC)c3)n2)cc1OC", "% Inhibition": 89}, {"smiles": "Cc1nc2sc(C(=O)Nc3ccc4ccccc4c3)c(N)c2c(C)c1C", "% Inhibition": 9}, {"smiles": "COc1ccccc1C(=O)N1CCC([C@H](NC(=O)c2ccc3c(c2)OCO3)C(=O)NC(C)C)CC1", "% Inhibition": 10}, {"smiles": "COc1ccc(C2=NN(C(C#N)c3cccc(OC)c3O)C(c3ccccc3)C2)cc1", "note": "(stereo not given)", "% Inhibition": 3}, {"smiles": "Cn1cc(-c2ccc(F)cc2)c2nc[nH]c(=O)c21", "% Inhibition": 10}, {"smiles": "CC1CN(C(=O)C(C(C)C)N2CC(C)OC(C)C2)CCO1", "note": "(stereo not given)", "% Inhibition": -12}, {"smiles": "COc1cc(Br)cc(C#N)c1O", "% Inhibition": 9}, {"smiles": "Cc1ccc(CNC(=O)[C@@H](C)C2CCOCC2)cc1C", "% Inhibition": 7}, {"smiles": "Cc1ccccc1CC(=O)Nc1ccc(-c2nc3ncccc3o2)cc1", "% Inhibition": 5}, {"smiles": "CC(=O)NC1CN(C(=O)Nc2ccc(C(C)C)c(F)c2)C1", "% Inhibition": -11}, {"smiles": "Cc1noc(-c2csc(-c3c[nH]cn3)n2)n1", "% Inhibition": -1}, {"smiles": "O=C(O)C1CCC(=O)N(C2CC2)C1c1ccccc1", "note": "(stereo not given)", "% Inhibition": 10}, {"smiles": "O=C(Nc1ccc2c(c1)OCCCO2)c1ccsc1", "% Inhibition": 5}, {"smiles": "COc1ccnc(CN2CC[C@](C)(O)[C@H](O)C2)c1", "% Inhibition": 6}, {"smiles": "Nc1nccnc1C(=O)Nc1c(-c2ccccc2)ncn1C1CC1", "% Inhibition": 3}, {"smiles": "Cc1ccc(N2C(=O)c3ccccc3[C@H]2Nc2nc(C)cs2)nc1", "% Inhibition": -16}, {"smiles": "Cc1nc(NC(=O)c2ccn(COc3ccc(F)c(Cl)c3)n2)sc1C", "% Inhibition": -8}, {"smiles": "CCCN(CC(=O)N(Cc1ccccc1)Cc1ccc(C)o1)C(=O)c1ccco1", "% Inhibition": -5}, {"smiles": "COCc1cc(F)ccc1NC(=O)NC1CCN(c2cc(C)nc(C)n2)CC1", "% Inhibition": 5}, {"smiles": "CC1=CC(=[N+](CCO)CCO)C=C/C1=C(\\c1ccc(N(CCO)CCO)cc1C)c1ccccc1Cl", "% Inhibition": 87}]}]}
